Results reported in PubChem BioAssay (NCI).
The panel holds about 83,000 compounds, 20% with a hit somewhere; the sample as a whole holds those more often.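 Method: cells in 96-well plates; compound added at one concentration; 48 h incubation; percent growth measured; values under 10 scored active.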 The source made the active and inactive calls.

system: SK-MEL-28 melanoma; experiment: NCI-60 one-dose screen, 48 h (100 = growth as untreated, 0 = no growth, -100 = all killed); conditions: 10 µM unless noted

**Q.** For `CC1(C)OC2COC3(C(=O)O)OC(C)(C)OC3C2O1` (stereo not drawn), which growth is on record?
**A.** 107% (inactive)

**Q.** How did the growth turn out when `Cc1ccc(Cn2c(-c3cccs3)nc3ccccc32)cc1` was run?
**A.** 111% (inactive)

**Q.** Which growth does the source give for `COc1cc2c(cc1OC)C1(C)N(CC2)C(=O)OC1(C)C` (stereo not drawn) here?
**A.** 112% (inactive)

**Q.** With `Cc1cc(-c2ccccc2)c(C)n1Cc1ccc(Cl)cc1` as the molecule, how does the growth read?
**A.** 55.8% (inactive)

**Q.** For `CCN(Cc1ccccc1)c1ccc(SC#N)cc1`, which growth is on record?
**A.** 86.7% (inactive)

**Q.** `O=C1Nc2ccc(Br)cc2C1=N/C=c1\[nH]c(=O)/c(=C/c2ccc(Cl)cc2)s1` was tested. Which growth did it give?
**A.** 105% (inactive)

**Q.** `COc1ccc(-c2nc(-c3ccccc3)c(-c3ccccc3)n2C2CC2)cc1OC1CCCCC1` was tested. Which growth did it give?
**A.** 77.7% (inactive)

**Q.** `CC(=O)Nc1ccc(S(=O)(=O)N2C(=O)CCC2C(=O)Nc2ccccc2)cc1` (stereo not drawn) was tested. Which growth did it give?
**A.** 48.6% (inactive)

**Q.** `COc1cc(CNC(=O)CCSc2nc3ccccc3c(=O)n2Cc2cc(OC)c(OC)c(OC)c2)cc(OC)c1OC` was tested. Which growth did it give?
**A.** 55.8% (inactive)

**Q.** `O=C(CN1CCN(c2cc3c(cc2F)c(=O)c(C(=O)O)cn3C2CC2)CC1)Nc1ccc(C(=O)/C=C/c2ccccc2)cc1` was tested. Which growth did it give?
**A.** 85.7% (inactive)

**Q.** For `CC(C)N(Cc1ccc(CN(C(=O)CCl)C(C)C)cc1)C(=O)CCl`, which growth is on record?
**A.** 33.1% (inactive)

**Q.** Which growth does the source give for `COc1ccc(/C=C/c2cc(N3CCOCC3)c3cc(F)c(F)cc3n2)cc1OC` here?
**A.** 51.4% (inactive)

**Q.** Which growth does the source give for `COc1cccc(-n2cc(-c3nc(Cl)c4ccccc4n3)nn2)c1` here?
**A.** 95% (inactive)

**Q.** Which growth does the source give for `CCNC(=O)C1CCCN1C(=O)C(CCCN=C(N)N)NC(=O)C(CC(C)C)NC(=O)C(CC(C)C)NC(=O)C(Cc1ccc(O)cc1)NC(=O)C(CO)NC(=O)C(Cc1c[nH]c2ccccc12)NC(=O)C(Cc1cnc[nH]1)NC(=O)C1CCC(=O)N1` (stereo not drawn) here?
**A.** 168% (inactive)

**Q.** Which growth does the source give for `Nc1c(C(=O)Nc2cccc(Cl)c2Cl)sc2nc3c(cc12)C(=O)CCC3` here?
**A.** 65% (inactive)

**Q.** With `COc1cc(C2C=C(C)N=C3SC(C)=NN32)cc(OC)c1OC` (stereo not drawn) as the molecule, how does the growth read?
**A.** 119% (inactive)

**Q.** `Nc1c(C(=O)Nc2cccc(C(F)(F)F)c2)sc2nc3c(cc12)CCCCCC3` was tested. Which growth did it give?
**A.** 10.4% (inactive)

**Q.** `O=Nc1c(-c2c(O)[nH]c3ccc([N+](=O)[O-])cc23)[nH]c2ccc(O)cc12` was tested. Which growth did it give?
**A.** -11% (active)

**Q.** Which growth does the source give for `c1cc(-c2ccc3c(c2)OCO3)n2nccc2n1` here?
**A.** 105% (inactive)

**Q.** Which growth does the source give for `Nc1c(C(=O)Nc2cccc([N+](=O)[O-])c2)sc2nc3c(cc12)C(O)CCC3` (stereo not drawn) here?
**A.** 54.9% (inactive)

**Q.** For `CCn1cc(C(=O)O)c(=O)c2cc(F)c(N3CCN(S(=O)(=O)c4ccc(Cl)cc4Cl)CC3)cc21`, which growth is on record?
**A.** 107% (inactive)

**Q.** Which growth does the source give for `CN1C(=O)[C@H]2c3c1cccc3[C@@]13NC(=O)O[C@H]1[C@H](CCC3(C)C)C2(C)C` here?
**A.** 109% (inactive)

**Q.** Which growth does the source give for `CN1CCN(c2ccc3cc(-c4nc5ccccc5[nH]4)c(=O)oc3c2)CC1` here?
**A.** 94.9% (inactive)

**Q.** How did the growth turn out when `Cc1ccc(Cn2c(-c3nonc3N)nc3ccccc32)cc1` was run?
**A.** 90% (inactive)

**Q.** Which growth does the source give for `CCc1cccc(C)c1NC(=O)c1sc2nc3c(cc2c1N)C(=O)CCC3` here?
**A.** 42.9% (inactive)

**Q.** With `COc1cc(-c2cc(/C=C3\CCCCC3=O)[nH]n2)cc(OC)c1OC` as the molecule, how does the growth read?
**A.** 114% (inactive)

**Q.** Which growth does the source give for `FC(F)(F)c1cccc(-n2nnc3cnc(Nc4ccc(N5CCCCC5)cc4)nc32)c1` here?
**A.** -0.691% (active)

**Q.** With `Cc1ccc(OCCn2c(C)nn(-c3ccc(Cl)cc3)c2=O)cc1` as the molecule, how does the growth read?
**A.** 101% (inactive)

**Q.** Which growth does the source give for `CN1CCN(CCCOc2ccc3nc(Nc4ccc(C(F)(F)F)c(Cl)c4)ccc3c2)CC1` here?
**A.** -73.2% (active)

**Q.** Which growth does the source give for `COc1cc(Cn2c(SCC(=O)Nc3cc(OC)c(OC)c(OC)c3)nc3ccccc3c2=O)cc(OC)c1OC` here?
**A.** 100% (inactive)

**Q.** `c1ccc(CCn2nnc3c(Nc4ccc(N5CCOCC5)cc4)ncnc32)cc1` was tested. Which growth did it give?
**A.** 104% (inactive)

**Q.** Which growth does the source give for `CCCC1OC(c2ccc(C(C)C)cc2)OCC1CC` (stereo not drawn) here?
**A.** 104% (inactive)

**Q.** `Oc1ccc(N=Cc2ccccc2)cc1` was tested. Which growth did it give?
**A.** 113% (inactive)

**Q.** How did the growth turn out when `COc1cccc(NC(=O)c2sc3nc4c(cc3c2N)CCCC4)c1` was run?
**A.** 48.9% (inactive)

**Q.** How did the growth turn out when `Cn1cc(C=O)c2ccccc21` was run?
**A.** 109% (inactive)

**Q.** `O=C1CCCCN1CCCCC#Cc1ccccc1C#Cc1ccc([N+](=O)[O-])cc1` was tested. Which growth did it give?
**A.** 46.1% (inactive)

**Q.** Which growth does the source give for `O=C(c1ccncc1)N1N=C(c2ccc(Cl)cc2)CC1c1c[nH]c2ccccc12` (stereo not drawn) here?
**A.** 107% (inactive)

**Q.** How did the growth turn out when `Cc1cc2c(c(=O)o1)C(c1ccc(OC(=O)N3CCOCC3)cc1)C(C#N)=C(N)O2` (stereo not drawn) was run?
**A.** 110% (inactive)
